Assay outcomes as filed in PubChem.
In the library only some 6% were active in any assay of this set; here they are far more common.
D1 antag = human D1 dopamine receptor antagonism. activity change, negative = inhibition, % at 10 µM. hit rate 3.2% among 360,000. HEK293 TREx D1 cells, calcium flux, dopamine EC80; stronger effect = lower value; in the data active = activity change below about -30%; also: % is scaled to controls: 0 for no effect and ±100 for the full control effect
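Kinetic fluorescence of a calcium dye serves as the read-out. D1-expressing Hek293 Trex cells, induced overnight at 30 C, are exposed to compound for 180 s before an EC80 dopamine addition, then read 180 s further.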
DRD3 agonist = agonists of human D3 dopamine receptor | P35462 | D3R DiscoveRx beta-arrestin cells, luminescence, 90 min | max activation, % | hit rate 0.58% among 410,000 | AID 652048; in the data active = max activation above about 30%; also: 0% is about no effect
Target sequence (P35462 whole entry, looked up): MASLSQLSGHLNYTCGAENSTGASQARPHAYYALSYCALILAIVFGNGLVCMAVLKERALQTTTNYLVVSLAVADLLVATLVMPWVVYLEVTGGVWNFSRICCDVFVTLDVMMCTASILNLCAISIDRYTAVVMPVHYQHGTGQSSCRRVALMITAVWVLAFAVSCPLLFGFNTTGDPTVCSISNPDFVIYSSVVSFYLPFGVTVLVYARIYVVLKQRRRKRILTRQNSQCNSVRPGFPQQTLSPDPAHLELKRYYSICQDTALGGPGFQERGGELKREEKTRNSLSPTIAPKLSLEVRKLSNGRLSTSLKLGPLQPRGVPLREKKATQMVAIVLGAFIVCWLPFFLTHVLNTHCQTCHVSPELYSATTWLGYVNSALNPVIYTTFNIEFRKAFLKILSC
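Agonist-mode cell screen: cells plated at 1500/well and incubated overnight at 37 °C, then exposed to library compounds for 90 min at 37 °C. Detection reagent was added for 30–60 min at room temperature, and luminescence was read.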
D3 antag = blocks the human D3 dopamine receptor; hit rate 2.5% among 360,000; D3R cells, DiscoveRx beta-arrestin luminescence, antagonist mode; stronger effect = lower value; P35462; max response, negative = inhibition, %; in the data active = max response below about -50%; inconclusive = no clear call, values can overlap the other calls; also: % is scaled to controls: 0 for no effect and ±100 for the full control effect
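Cells plated overnight at 1500 cells/well, then exposed to library compounds with dopamine controls for 90 minutes at 37 degrees C. DiscoveRx reagent added for 30–60 minutes at room temperature; luminescence read, quantitative HTS format.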
D1 potentiator = human D1 dopamine receptor positive modulation | HEK293 TREx D1 cells, calcium flux, dopamine EC20 potentiation | potentiation, % at 10 µM | hit rate 0.036% among 360,000 | AID 504651; in the data active = potentiation above about 30%; also: 0% is about no effect
D1 ag = activates the human D1 dopamine receptor. activation, % at 2 µM. hit rate 1% among 360,000. P21728. AID 504660. HEK293 T-REx D1 cells, calcium flux, agonist mode; in the data active = activation above about 30%; also: 0% is about no effect
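Tetracycline-induced HEK293 TREx D1 cells, force-coupled to calcium signalling, were dye-loaded with a no-wash calcium kit. Compound was pin-added after a 10 s baseline. Fluorescence was read kinetically at 1 cycle/s for 180 s, with calcium rises flagged as agonism.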
Numbers without * were called inactive; u = inconclusive; x = not tested or not shown; ! = not active in a repeat.

SMILES	D1 antag	DRD3 agonist	D3 antag	D1 potentiator	D1 ag
CN1CC(C(=O)c2ccc([N+](=O)[O-])cc2)C(c2ccc(Cl)cc2)C1 (stereo not drawn)	-21.3	-20.6	-58.9*	-0.2	5.8
c1cncc(C2CCCCN2Cc2ccc3c(c2)OCO3)c1 (stereo not drawn)	-38.3*	1.0	-15.3	-2.5	0.8
O=C(NC(O)C(Cl)(Cl)Cl)NC(O)C(Cl)(Cl)Cl (stereo not drawn)	x	76.7*	x	x	x
COc1ccc(C)cc1NC(=O)N(Cc1ccc2c(c1)OCO2)C1CCN(Cc2ccccc2)CC1	4.3	-27.7	x	1.6	2.0
CC(=Nc1c(C)n(C)n(-c2ccccc2)c1=O)c1c(O)n(Cc2ccccc2)c(=O)[nH]c1=O	6.0	-12.8	-50.7*	-0.5	0.2
OC(c1cccc(Cl)c1)(c1cccc(Cl)c1)C1CN2CCC1CC2 (stereo not drawn)	-34.9*	-10.9	6.1	-4.0	52.1*
CCCCCCCCn1sccc1=O	x	-75.1	-81.0*	-5.5	1.7
Cc1cccc(N2CCN(Cc3ccc4c(c3)OCO4)CC2)c1C	-6.4	-23.8	-105.2*	-7.6	2.1
Cc1nonc1OCCNCCNc1ccc([N+](=O)[O-])c2cccnc12	-35.0*	-11.7	-62.8*	0.1	5.8
O=C(/C=C/c1c[nH]c2ccccc12)c1c(O)n(CCc2ccccc2)c(=O)[nH]c1=O	51.2	3.2	-6.4	39.0*	383.1*
CCCC(=O)OC(C(Cl)(Cl)Cl)P(=O)(OC)OC (stereo not drawn)	x	-20.0	x	x	x
O=C(Nc1ccon1)c1cccn(Cc2cccc([N+](=O)[O-])c2)c1=O	x	-12.3	x	-1.1	2.9
FC(F)(F)c1ccc(CN2CCNCC2)cc1	7.6	-11.7	-15.6	3.9	1.4
CN1CCN(c2ccc([N+](=O)[O-])c(Sc3ccccn3)c2)CC1	-70.0*	-36.0	u	-7.2	2.7
CCOC(=O)[C@]12Cc3ccc(C)cc3[C@H]1N(C1CCCCC1)C(=O)c1ccccc12	x	-8.9	-72.7*	x	x
Oc1cc2c(cc1CN1CCN(c3ccccc3F)CC1)OCO2	-25.9	-21.5	-95.8*	x	6.0
CN1C2CCC1C(COC(=O)c1ccccc1)C(O)C2 (stereo not drawn)	13.1	3.2	3.1	-1.8	1.1
N[C@@H](Cc1ccc(Oc2cc(I)c(O)c(I)c2)c(I)c1)C(=O)O	x	-11.2	x	x	x
C=C1C(=O)O[C@H]2C[C@@H](C)[C@@H]3C=CC(=O)[C@@]3(C)C[C@H]12	21.6	-2.7	-66.0*	-0.4	2.0
CC1(C)OC(c2ccccc2)=C/C(=C/C=C2C(=O)NC(=O)NC2=O)O1	-5.0	2.6	-5.0	-1.1	52.1*
COc1cc(C[C@@H](C)N)c(OC)cc1Br	x	-9.7	x	x	x
O=C(CN1CCCC1=O)Nc1ccccc1	-35.2*	11.4	0.0	-2.7	0.9
COC(=O)C1CN(C#N)N(c2ccc(Cl)cc2)C12c1ccccc1-c1ccccc12 (stereo not drawn)	6.1	-3.9	-76.3*	-8.5	9.5
Cc1ccc(N2C(=O)NC(=O)/C(=C\c3cc(C)n(-c4ccc(C(=O)O)cc4)c3C)C2=O)cc1	26.3	2.0	18.3	5.0	0.6
CC[C@@H](CO)NC(=O)[C@@H]1C=C2c3cccc4c3c(cn4C)C[C@H]2N(C)C1	-76.8*!	-88.1	-93.0*	-2.8	18.0
SMILES	D1 antag	DRD3 agonist	D3 antag	D1 potentiator	D1 ag
O=C(O)[C@H](O)[C@@H](O)C(=O)O	7.6	-7.8	-27.5	0.6	3.0
CN(C)CCc1c[nH]c2cccc(OP(=O)(O)O)c12	x	6.9	x	x	x
CN(C)CCN=Cc1c(O)n(C2CCCCCC2)c(=O)[nH]c1=O	-11.7	5.2	4.2	-1.1	4.7
CC[C@H]1C[C@@H]2C[C@H]3c4[nH]c5ccc(OC)cc5c4CCN(C2)[C@@H]13	x	1.8	x	x	x
COc1ccc2c(c1OC)CN1CCc3cc4c(cc3C1C2)OCO4 (stereo not drawn)	-80.1*	-1.6	-105.6*	-9.3	1.3
O=C(c1ccccc1)c1cn(CC(=O)N2CCCc3ccccc32)c2ccccc12	12.3	-1.4	19.3	-0.8	8.7
COc1ccc(Cl)cc1N=Cc1c(O)n(C)c(=O)n(C)c1=O	3.0	24.0	-14.7	-8.3	1.3
Cc1ccc2c(c1)C1CN(C)CCC1N2C(=O)Nc1cccc(C(F)(F)F)c1 (stereo not drawn)	x	-19.4	-9.1	-3.9	23.1
CC(=NCCCO)c1c(O)n(Cc2ccccc2)c(=O)[nH]c1=O	-9.9	-8.4	-15.0	-3.6	0.6
C=C1C(=O)OC2CC(C)C3C=CC(=O)C3(C)C(O)C12 (stereo not drawn)	x	-26.2	-74.8*	x	x
Cc1ccc(N2C(=O)NC(=O)/C(=C\c3cc(C)n(-c4cc(C(=O)O)cc(C(=O)O)c4)c3C)C2=O)cc1	-1.5	-4.4	-53.5*	3.2	1.3
CC1(C)C(C=C(Cl)Cl)C1C(=O)OC(C#N)c1cccc(Oc2ccccc2)c1 (stereo not drawn)	x	-8.3	x	x	x
Cc1ccccc1-c1nc(CN2C(=O)CN=C(c3ccccc3)c3ccccc32)c(C)o1	9.5	-14.6	x	0.4	0.1
CCN(Cc1ccc(Cl)nc1)/C(=C/[N+](=O)[O-])NC	x	-8.7	x	x	x
CN1C[C@H](C(=O)N[C@]2(C)O[C@@]3(O)[C@@H]4CCCN4C(=O)[C@H](Cc4ccccc4)N3C2=O)C=C2c3cccc4[nH]cc(c34)C[C@H]21	x	-10.9	x	x	x
COc1cc(CN2CCN(c3cc(C)ccc3C)CC2)ccc1O	-88.6*	-12.5	u	-8.2	7.0
COc1cc2c(cc1OC)C1[C@H]3C(=CC[C@H]1OC2O)CCN3C (stereo partly drawn)	x	-37.8	-54.0*	x	x
O=c1c2ccccc2nc(/C=C/c2ccccc2O)n1-c1ccccc1O	-21.6	x	x	-6.3	30.8*
Clc1ccc2c(c1)C(OC1CN3CCC1CC3)c1ccccc1CS2 (stereo not drawn)	-50.2*	-48.3	-27.7	-8.2	34.9*
CCN(CC)CCN=Cc1c(O)n(C2CCCCCC2)c(=O)[nH]c1=O	12.0	39.3*	-0.2	-1.2	0.8
NCC[C@H](O)C(=O)N[C@@H]1C[C@H](N)[C@@H](O[C@H]2O[C@H](CN)[C@@H](O)[C@H](O)[C@H]2N)[C@H](O[C@@H]2O[C@H](CO)[C@@H](O)[C@H]2O)[C@H]1O	x	6.3	x	x	x
C=C1C(=O)OC2C1CCC(C)C1(O)C=CC(=O)C21C (stereo not drawn)	x	3.9	22.1	x	x
COC(=O)c1ccccc1C(=O)OC	x	-11.2	x	x	x
COc1ccccc1Sc1ccccc1CC(C)N (stereo not drawn)	-24.7	-1.6	7.9	-1.1	60.0*
CCCCn1c(O)c(C(C)=NCCc2c[nH]c3ccccc23)c(=O)[nH]c1=O	9.8	-0.3	-1.5	4.4	4.4
SMILES	D1 antag	DRD3 agonist	D3 antag	D1 potentiator	D1 ag
CCCCN1C(=O)NC(=O)C2(Cc3c(nc4c(C)cccn4c3=O)N3CCc4ccccc4C32)C1=O (stereo not drawn)	52.5	0.4	11.6	5.2	37.6*
O=C(COc1cc(Cl)ccc1Cl)Nc1ccc(Cl)cc1C(=O)c1ccccc1	11.0	-8.5	x	1.1	-3.0
C[N+]1(C)[C@@H]2CC[C@H]1CC(OC(=O)[C@@H](CO)c1ccccc1)C2 (stereo partly drawn)	-1.2	-3.1	-28.1	-6.7	2.8
Cc1ccc(-n2c(/C=C/c3ccccc3)nc3ccccc3c2=O)cc1Cl	-11.0	-1.1	x	-0.7	-2.0
O=C1c2ccccc2C(=O)C1C(=O)C(c1ccccc1)c1ccccc1	x	-5.1	x	x	x
CC(=NCCN1CCCCC1)c1c(O)[nH]c(=O)[nH]c1=O	-12.4	-2.1	-53.1*	-3.6	20.1
Cc1ccc(C[n+]2c(-c3ccc(C)cc3)cc(-c3ccc(C)cc3)cc2-c2ccc(C)cc2)cc1	11.8	-6.9	31.6	5.2	39.5*
CCN(CC)P(=O)(c1nccn1C)N(CC)CC	-37.1*	1.9	16.3	-7.7	3.2
